# Results: PubChem BioAssay (NCI)
# Several values for one entry are separate records, joined by “and”; a condition that tells them apart may be missing. Identical values can stand only once. About 83,000 compounds went through this panel and 20% of them were active in at least one assay; those are over-represented in the sample as a whole.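 Growth was measured after 48 h exposure to one concentration of compound in 96-well plates. Values under 10 count as active.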 Activity calls are given as the source filed them.
# System: HL-60(TB) leukemia
# Assay: NCI-60 one-dose screen, 48 h (100 = growth as untreated, 0 = no growth, -100 = all killed)
# Settings: 10 µM unless noted
row,Structure (SMILES),growth
1,O=C(Nc1cccc(-n2cc(-c3ccncc3)c(-c3ccc(Cl)c(O)c3)n2)c1)Nc1cccc(C(F)(F)F)c1,12.5% (inactive)
2,COc1ccc(-c2nc(/C=N/Nc3cc(C)nc4ccc(Cl)cc34)c(C)o2)cc1,-41% (active)
3,CC1=CC(C)(C)NC(=S)N1c1ccc(Cl)cc1,94.7% (inactive) and 97.6% (inactive)
